The campaign covered roughly 62,000 compounds. About 100 (0.16%) were called active. The entries come from a sample that favours actives as a whole. Values without a mark were called inactive.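 Rule for the calls: active = inhibition above 20% in each of the two 10-compound mixture wells holding the compound; inactive = the rest.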
Target: Complement C1s subcomponent (Homo sapiens) (UniProt P09871)
Assay: human C1s inhibition by compound pools – biochemical, 10-compound mixtures, primary screen (AID 538);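 note: 0% = enzyme wells lacking compound mixture and 100% = no-enzyme blank wells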
Conditions: purified C1s, fluorogenic AMC substrate, pooled mixtures; screened at 5 µM (by protocol)

Sequence of Complement C1s subcomponent (Homo sapiens) (P09871 16-437 limits assumed): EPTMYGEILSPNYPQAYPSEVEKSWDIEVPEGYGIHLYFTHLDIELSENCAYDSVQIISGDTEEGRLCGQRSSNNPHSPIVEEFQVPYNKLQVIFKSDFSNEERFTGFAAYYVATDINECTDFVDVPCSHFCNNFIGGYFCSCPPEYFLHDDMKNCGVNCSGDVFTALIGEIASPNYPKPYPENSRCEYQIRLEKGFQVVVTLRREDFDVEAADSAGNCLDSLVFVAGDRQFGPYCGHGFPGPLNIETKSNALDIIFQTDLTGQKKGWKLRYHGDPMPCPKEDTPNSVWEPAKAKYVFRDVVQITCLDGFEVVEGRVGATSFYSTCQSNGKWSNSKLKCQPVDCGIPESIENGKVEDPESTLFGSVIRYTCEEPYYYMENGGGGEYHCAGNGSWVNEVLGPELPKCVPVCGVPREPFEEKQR
Sequence of Complement C1s subcomponent (Homo sapiens) (P09871 438-688 limits assumed): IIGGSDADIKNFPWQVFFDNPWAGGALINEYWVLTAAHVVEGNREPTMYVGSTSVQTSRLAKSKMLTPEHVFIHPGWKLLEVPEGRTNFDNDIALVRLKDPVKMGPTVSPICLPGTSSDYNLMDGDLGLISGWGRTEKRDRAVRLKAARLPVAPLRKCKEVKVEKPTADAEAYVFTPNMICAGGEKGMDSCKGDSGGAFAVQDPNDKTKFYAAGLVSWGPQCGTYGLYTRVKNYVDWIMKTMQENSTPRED

Structure (SMILES) | mean inhibition % of two 10-compound mixtures (stronger effect = higher value)
Cn1c(=O)c2[nH]c(NCC3CCCO3)nc2n(-c2ccccc2)c1=O (configuration not stated) | 64.6% (active)
CCN(Cc1ccncc1)C(=O)c1cccc(S(=O)(=O)N2CCOCC2)c1 | 2.16%
O=C(c1ccc2c(c1)OCO2)N1CCNc2ccccc2C1 | 12.4%
Cc1ccnc(N2C(=O)c3ccccc3C2Nc2ccc3c(c2)OCCO3)c1 (configuration not stated) | -33.6%
N#Cc1ccccc1-n1c(N)c(C(=O)N2CCCC2)sc1=S | -0.195%
O=C(CCc1ccccc1)Nc1ccc(NC(=O)C2CC2)nc1 | 3.19%
Cc1cccc(N2CCN(S(=O)(=O)c3ccc4c(c3)c(=O)n(C)c(=O)n4C)CC2C)c1 (configuration not stated) | 12.1%
CCOC(=O)c1cccc(NC(=O)CCc2c(C)nc3ncnn3c2C)c1 | 2.35%
COc1ccc(Cl)cc1NC(=O)c1oc(C)nc1C | -7.77%
COC(=O)c1cccc(NC(=O)CN2CCC(NC(=O)c3cc(OC)c(OC)c(OC)c3)CC2)c1 | -69.7%
COCc1nc2ccccc2n1Cc1ccccc1Br | -10.1%
Cc1ccc(S(=O)(=O)n2nc(OC(=O)C(C)(C)C)cc2N)cc1 | -80.6%
CCCCSc1nnc(-c2ccc(NC(=O)CC)cc2)n1C | 10.2%
CCCCc1nc2ccccc2c(=O)n1NC(=O)c1c(O)c2cccc3c2n(c1=O)CC3 | 4.25%
Nc1nc(SCCOc2ccccc2)n[nH]1 | 2.17%
CCN(CC)C(=O)CSc1nnc(-c2cnccn2)n1-c1ccc(C)cc1 | 14.1%
CCn1c(-c2cc(OC)ccc2OC)csc1=Nc1c(C)n(C)n(-c2ccccc2)c1=O | 11.4%
CCOc1ccc(Cn2nnc(C(=O)NCc3ccccc3)c2N)cc1 | -16.1%
O=C(O)C1CC(=O)N(Cc2cccnc2)C1 (configuration not stated) | 5.36%
O=C(CCS(=O)(=O)c1cccc2nonc12)NCCc1ccccc1Cl | -46.5%
Cc1nc(C)c(C(=O)Nc2cccc(C)c2C)o1 | 22% (active)
Cc1cc(C)cc(NC(=O)N2CCC(NC(=O)c3ccc(F)cc3)CC2)c1 | 3.5%
Cc1ncn(C23CC4CC(CC(O)(C4)C2)C3)n1 | 0.845%
Cn1c(/C(C#N)=C2/CCCCCN2)nc2ccccc21 | -6.22%
COc1nc(OC)nc(N(C)CCO)n1 | -12.5%

Structure (SMILES) | mean inhibition % of two 10-compound mixtures (stronger effect = higher value)
COc1ccc(CCNC(=O)CN2CCC(n3nnc4cc(F)ccc43)CC2)cc1OC | 2.77%
COc1ccc(NC(=O)CCNC(=O)Cn2ccc3ccccc3c2=O)c(OC)c1 | 13.2%
CC1CN(Cc2nc3c(c(=O)n(C)c(=O)n3C)n2Cc2cccc(Cl)c2)CC(C)O1 (configuration not stated) | -18.5%
COc1cccc(-n2c(SCC(=O)NC3CCCCC3)nc3n[nH]c(C)c3c2=N)c1 | -13.5%
Cc1ccc2c(c1)NCC(C(=O)NC1CCC(C)CC1)O2 (configuration not stated) | -7.38%
CC1CCc2c(sc(NC(=O)c3ccc(Cn4cc(Br)cn4)o3)c2C(N)=O)C1 (configuration not stated) | -5.95%
CCCCc1cc(=O)oc2cc(C)cc(OCc3nn[nH]n3)c12 | -6.89%
Cc1ccc(C)c(N2CCN(C(=O)CCc3nc4ccccc4[nH]3)CC2)c1 | 1.21%
Cc1ccc(Cn2nnc3c(=O)n(CC(=O)N4CCCCC4)cnc32)cc1 | -35.5%
CCOC(=O)c1[nH]c2ccc(C)cc2c1N=C(C)N(C)C | -3.15%
COc1ccc(S(=O)(=O)Nc2ccc(S(=O)(=O)N3CCCCC3)cc2)cc1OC | -2.79%
CC(NC(=O)c1cc(-c2ccccc2)on1)c1ccccc1 (configuration not stated) | -25.3%
Cc1cc(C)c(C#N)c(SCc2ccccc2C(=O)O)n1 | -0.765%
Cc1ccc(S(=O)(=O)NCC(=O)OCC(=O)N2CCc3ccccc32)cc1 | 5.33%
CCCCn1c(SCC(=O)NCC2CCCO2)nc2ccc(N3CCOCC3)cc2c1=O (configuration not stated) | -11%
CCN(c1ccccc1)S(=O)(=O)c1cccc(C(=O)O)c1 | -13.8%
COc1ccccc1Nc1nc(N)nc(CN(C)C2CCCCC2)n1 | -40.1%
Cc1occc1C(=O)N1CCCc2ccccc21 | -1.12%
CC(=O)Oc1cccc(N2C(=O)CC(Nc3ccc(N4CCOCC4)cc3)C2=O)c1 (configuration not stated) | 6.64%
CCOc1ccc2nc(SC(CC)C(=O)Nc3cc(C)on3)sc2c1 (configuration not stated) | 2.46%
COc1ccc(S(=O)(=O)N(C)CC(=O)Nc2ccc3c(c2)OCCO3)cc1OC | 3.88%
CCOC(=O)Cc1csc(NC(=O)CSc2nc(C)cc(=O)[nH]2)n1 | -2.67%
CC(=O)N1CCN(C(=O)c2cccc(S(=O)(=O)Nc3ccc(C)cc3)c2)CC1 | 66.7% (active)
O=C(CN1CCN(c2ccccn2)CC1)NCc1cccs1 | -12.2%
CC(C)OC(=O)c1cc(NC(=O)C2C3CCC(O3)C2C(=O)O)cc(C(=O)OC(C)C)c1 (configuration not stated) | -14.5%

Structure (SMILES) | mean inhibition % of two 10-compound mixtures (stronger effect = higher value)
Cc1nc(C)c(C(=O)Nc2ccc(C)c(F)c2)o1 | 4.8%
CCCn1c(=NC(C)=O)c(C(=O)OCC)cc2c(=O)n3ccccc3nc21 | -168%
COC(=O)C(C)n1cnc2c(nnn2-c2cccc(Cl)c2)c1=O (configuration not stated) | -40.6%
C=CCn1c(CC(=O)Nc2cccc(OC)c2)nnc1SCC(=O)NC1CCCCC1 | -2.35%
CCCC(=O)Nc1ccc(C(=O)NCCCn2ccnc2)cc1 | 14.7%
Cc1nn(-c2ccccc2)c2[nH]c(C(F)(F)F)cc(=O)c12 | 1.25%
CC(C)n1c(NCc2c[nH]c3ccccc23)nc2ccccc21 | -7.58%
CC(C)CCNC(=O)C(C)N(C(=O)Cn1nnc(-c2ccc(F)cc2)n1)C1CCCC1 (configuration not stated) | -3.08%
COc1ccccc1N(C(=O)Cn1nnc2ccccc21)C(C(=O)NCc1ccco1)c1ccc(C)o1 (configuration not stated) | 8.72%
O=C1CCCC(O)=C1C=NCCc1ccccc1 | 50.4% (active)
Cc1c(NC(=O)Nc2ccccc2Cl)sc(=S)n1C | -6.43%
OC(COc1cccc2ccccc12)CN1CCN(c2ccccn2)CC1 (configuration not stated) | -2.25%
Cc1c(C(=O)Nc2ccccc2Cl)oc2ccc(S(=O)(=O)N3CCC4(CC3)OCCO4)cc12 | -4.62%
CS(=O)(=O)N(C(=O)NC(=O)NC1CCS(=O)(=O)C1)C1CCCCC1 (configuration not stated) | -74.3%
Cc1nnc(C)n1/N=C/c1ccc(C(C)C)cc1 | 5.96%
O=S1(=O)CCN2C(=N1)SC1=C2CCN(Cc2ccccc2)C1 | 15.2%
CCCOC(=O)C1=C(C)NC2=C(C(=O)C(C(=O)OC)C(C)C2)C1c1ccc(N(C)C)cc1 (configuration not stated) | -5.72%
Cc1cccc(OCC(O)Cn2c(=N)n(CCN3CCOCC3)c3ccccc32)c1 (configuration not stated) | 3.52%
COc1ccc(-c2nnc(SCC(=O)NC3CCCCC3)o2)cc1OC | -3.36%
CC(C)c1ccc(OCC(O)Cn2cnc3ccccc32)cc1 (configuration not stated) | -21.9%
CCC(C)(C)NC(=O)C(c1cccn1C)N(Cc1ccc(C)cc1)C(=O)Cn1nnc2ccccc21 (configuration not stated) | -0.485%
C=CCn1c(SCC(=O)NC23CC4CC(CC(C4)C2)C3)nc(O)cc1=O | -25.2%
COc1cccc(C2/C(=C(/O)c3ccc(F)cc3)C(=O)C(=O)N2CCN(C)C)c1 (configuration not stated) | 2.55%
CCOC(=O)CN(C(=O)CN1CCOCC1)c1ccc(Br)cc1 | 1.94%
COc1cccc(C(=O)Nc2c3c(nn2-c2cccc(C)c2C)CS(=O)(=O)C3)c1OC | -0.81%

Structure (SMILES) | mean inhibition % of two 10-compound mixtures (stronger effect = higher value)
O=C(NCC12CC3CC(C1)CC(CNC(=O)N1CCCC1)(C3)C2)N1CCCC1 | 13.6%
COc1ccc(N2C(=O)CN=C2Nc2cccc(C)c2C)cc1OC | 13.9%
COc1ccc(-c2cc3ccc(OCc4nn[nH]n4)cc3oc2=O)cc1 | -281%
CC(C)Nc1nc(N(c2ccccc2)c2ccccc2)nc(-n2ccnc2)n1 | 9.18%
O=C1NC2(CCCCC2)N=C1c1ccccc1 | 2.35%
CC1(C)CC(=O)C(C=NCCC2=CCCCC2)=C(O)C1 | -0.72%
COC(=O)c1ccc(S(=O)(=O)c2ccc(C(=O)OC)s2)s1 | -14%
Cc1ncc(CC(=O)n2cc(C(=O)c3cc(Cl)ccc3O)cn2)s1 | 8.66%
O=C(Nc1ccc(Cl)cn1)Nc1cccs1 | 7.83%
COC(=O)Cn1c(=NC(=O)CSCC(=O)Nc2cc(C)on2)sc2ccccc21 | 5.49%
CSc1cccc(NC(=O)C2CCCN2S(=O)(=O)c2ccc3c(c2)CCC(=O)N3)c1 (configuration not stated) | -3.33%
O=C(OC1CCOC1=O)c1ccc(-c2nc3ccccc3s2)s1 (configuration not stated) | 3.37%
CC(=O)N(Cc1cccs1)C1CCOC(C)(C)C1 (configuration not stated) | 4.59%
COc1cccc(-c2nnc(NC(=O)c3ccc(S(=O)(=O)N(CC(C)C)CC(C)C)cc3)o2)c1 | 14%
CN(C)CCCNc1c2c(c(C#N)c3nc4ccccc4n13)CCC2 | 11.8%
COC(=O)c1ccc(NC(=O)CSc2nnc(-c3ccncc3)n2C)cc1 | 4.27%
CCN=C1SC(CC(=O)Nc2ccc(C)cc2)C(=O)N1CC (configuration not stated) | -15%
O=C1CC(c2ccccc2)CC(O)=C1C=NCCN1CCOCC1 (configuration not stated) | 17.3%
O=C(COc1ccc(F)cc1)N(CC1=CCS(=O)(=O)C1)c1ccccc1 | 4.83%
CCOc1ccccc1C1CC(c2ccccc2)Nc2nc(N)nn21 (configuration not stated) | -0.62%
N#Cc1cccc(CSc2nnc(CCCO)n2-c2ccccc2)c1 | -5.26%
Cc1ccc(C(=O)N2CCCCCC2)cc1Br | 48.4%

— PubChem BioAssay AID538 (PCMD, 2006)
